The values that follow come from the supplement of paper PMC6555819.

Experiment in all cases: PBM binding z-score (relative to random genomic background probes); higher = stronger binding; sequences stand for … in GC…GCGATTGACAGCGTAGAATGAAGG
In experiment [1] the test system is RARb homodimer (NR concentration 270 nM). The essentials:
(§1)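 On custom Agilent 4×180K arrays, double-stranded probes with 34-nt variable regions carried direct-repeat seeds, single-nucleotide variants, half-site ablations or random human genomic background. Ligand-free nuclear receptor dimers were applied for 1 h, and binding was read with antibodies against each partner (one per run). Binding z-scores come from regression-normalized fluorescence, with the random background probes as reference.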

Experiment [2] has as its system RARg:RXRa (NR concentration 270 nM, RXRa partner concentration 90 nM). The essentials:
as §1

The subject of experiment [3] is RARg homodimer (NR concentration 270 nM). The essentials: as §1
The subject of experiment [4] is RXRa DBDmut IVT, anti-RXR (DBD mutation: RXRa K156A/R161A, NR concentration 90 nM). The essentials: as §1
Experiment [5] deals with RXRa homodimer (NR concentration 180 nM). The essentials:
as §1

Experiment [6] has as its system THRa:RXRa (NR concentration 90 nM, RXRa partner concentration 90 nM). The method, boiled down:
as §1

Experiment [7] relates to THRa homodimer (NR concentration 90 nM). The essentials:
as §1

Experiment [8] has as its system VDR homodimer (NR concentration 270 nM). The method, boiled down: as §1

With CCTCGGAGGACAACAGGAGGTCAGGGCTGCCAGA, the PBM binding z-score in experiment [1] is 3.69; in experiment [2], 3.63; in experiment [3], 3.49; in experiment [4] it was -0.237; in experiment [5] it was 2.24; in experiment [6], 2.96. Further, the results for the PBM binding z-score in experiment [7] and in experiment [8] were 1.34 and 0.949, respectively.

In the case of GTACCAAGGTGAATTGGTCGTTGATGAGTAGGCG, the PBM binding z-score in experiment [1] is 0.471; in experiment [2] it was 0.331; in experiment [3], 0.444; in experiment [4], -0.385; in experiment [5], 0.215; in experiment [6] it was 1.17. In addition, the PBM binding z-score in experiment [7] was 0.25; in experiment [8], -0.534.

On to CTATCAAGGTGAACAAGGTCGTTGATTACTATTC, for which the PBM binding z-score in experiment [1] came out at 1.7; in experiment [2], 1.76; in experiment [3], 1.54; in experiment [4], 1.5; in experiment [5] it was 1.7; in experiment [6], 3.12. Further, the PBM binding z-score in experiment [7] is 1.85; in experiment [8] it was 2.72.
